In PubChem BioAssay (NCATS):
Results filed as inconclusive are left out. Active and inactive are the calls of the source. Calls follow the shape of the dose curve; as a rule, active = well fitted curve in the direction sought with a large enough effect; inconclusive = small, poorly fitted or top-dose-only effect, or another doubt; inactive = no such curve, though single readings can be large; an effect the other way counts as inactive or inconclusive.

What was measured:
[1] = biological target: Rap guanine nucleotide exchange factor 3 (Homo sapiens) (UniProt O95398); test: Confirmatory qHTS for antagonist of cAMP-regulated guanine nucleotide exchange factor 3 (EPAC1) (AID 1645880); also: nearly all actives have a fitted effect of over 55% in size; also: potency is read from the fitted curve at half-maximal effect
Method in brief: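 Nucleotide exchange uses 100 nM EPAC1, 250 nM RAP1B-BODIPY-GDP and 50 uM GDP, with compounds in a concentration-titration series. After 5 min at room temperature, fluorescence (480 nm ex/540 nm em) is read every 5 min for 30 min. Data are normalized to control ATA and DMSO.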

[2] = biological target: Rap guanine nucleotide exchange factor 3 (Homo sapiens) (UniProt O95398); test: Confirmatory qHTS for agonist of cAMP-regulated guanine nucleotide exchange factor 3 (EPAC1) (AID 1645881); also: nearly all actives have a fitted effect of over 75% in size; also: potency is read from the fitted curve at half-maximal effect;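 as to activation: EPAC1 catalysed release of BODIPY-GDP from Rap1B seen as fluorescence loss; 100% = effect of cAMP agonist control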
[3] = biological target: Rap guanine nucleotide exchange factor 4 (Homo sapiens) (UniProt Q8WZA2); test: Confirmatory qHTS for agonist of cAMP-regulated guanine nucleotide exchange factor 4 (EPAC2) (AID 1645884);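 also: nucleotide exchange releases bodipy-GDP from Rap1 and this lowers its fluorescence; nearly all actives have a fitted effect of over 65% in size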; also: potency is read from the fitted curve at half-maximal effect; as to activation: % is scaled to controls: 0 for no effect and ±100 for the full control effect
[4] = biological target: Rap guanine nucleotide exchange factor 4 (Homo sapiens) (UniProt Q8WZA2); test: Confirmatory qHTS for antagonist of cAMP-regulated guanine nucleotide exchange factor 4 (EPAC2) (AID 1645885); also: nearly all actives have a fitted effect of over 25% in size; also: potency is read from the fitted curve at half-maximal effect; as to activity change, negative = inhibition: % is scaled to controls: 0 for no effect and ±100 for the full control effect
[5] = biological target: Rap guanine nucleotide exchange factor 3 (Homo sapiens) (UniProt O95398); test: Counterscreen qHTS for antagonist of cAMP-regulated guanine nucleotide exchange factor 3 (EPAC1) (AID 1645888);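 also: fluorescence loss as bound BODIPY-GDP is released from Rap1B; % of control where 0% means no effect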
Method in brief: (§1)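 Rap1B–BODIPY-GDP (250 nM) with 50 uM GDP; compounds pin-transferred to 9.74 nM–152 uM final (activator) or from 7.32 nM upwards (inhibitor). Fluorescence Ex/Em 480/540 nm read at 5 and 30 min, then after adding cAMP or buffer, at room temperature.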

[6] = biological target: Rap guanine nucleotide exchange factor 3 (Homo sapiens) (UniProt O95398); test: Counterscreen qHTS for agonist of cAMP-regulated guanine nucleotide exchange factor 3 (EPAC1) (AID 1645889); also: nearly all actives have a fitted effect of over 40% in size; also: potency is read from the fitted curve at half-maximal effect; as to activation: % of control where 0% means no effect
Method in brief: as §1

Sequence of Rap guanine nucleotide exchange factor 4 (Homo sapiens) (Q8WZA2 whole entry, looked up): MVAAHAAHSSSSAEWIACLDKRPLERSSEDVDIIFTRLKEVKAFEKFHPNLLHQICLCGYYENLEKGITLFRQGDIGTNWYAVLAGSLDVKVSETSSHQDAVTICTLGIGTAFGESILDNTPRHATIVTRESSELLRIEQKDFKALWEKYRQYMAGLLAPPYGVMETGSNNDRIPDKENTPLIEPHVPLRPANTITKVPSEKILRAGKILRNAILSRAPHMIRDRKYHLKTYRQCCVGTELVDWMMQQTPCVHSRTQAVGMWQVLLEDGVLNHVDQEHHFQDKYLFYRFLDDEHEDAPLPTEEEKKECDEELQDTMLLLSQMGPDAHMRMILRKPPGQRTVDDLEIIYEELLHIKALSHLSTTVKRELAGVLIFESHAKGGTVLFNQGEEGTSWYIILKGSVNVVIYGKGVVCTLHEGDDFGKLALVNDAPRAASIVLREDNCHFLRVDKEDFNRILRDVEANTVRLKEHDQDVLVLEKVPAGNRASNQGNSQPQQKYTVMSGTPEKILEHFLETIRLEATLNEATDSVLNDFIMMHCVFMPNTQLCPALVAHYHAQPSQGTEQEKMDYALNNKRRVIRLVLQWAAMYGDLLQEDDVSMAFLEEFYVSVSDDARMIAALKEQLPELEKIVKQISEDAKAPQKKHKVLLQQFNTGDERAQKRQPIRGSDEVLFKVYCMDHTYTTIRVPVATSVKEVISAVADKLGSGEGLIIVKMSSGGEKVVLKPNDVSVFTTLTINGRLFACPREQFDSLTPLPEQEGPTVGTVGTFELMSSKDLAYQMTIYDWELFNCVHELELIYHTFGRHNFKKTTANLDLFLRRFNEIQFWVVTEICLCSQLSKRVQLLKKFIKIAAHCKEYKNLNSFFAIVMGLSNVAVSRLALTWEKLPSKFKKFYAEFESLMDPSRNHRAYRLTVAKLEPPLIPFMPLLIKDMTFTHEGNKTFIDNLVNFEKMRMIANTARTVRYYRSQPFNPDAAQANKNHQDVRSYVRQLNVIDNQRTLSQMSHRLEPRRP
Sequence of Rap guanine nucleotide exchange factor 3 (Homo sapiens) (O95398 whole entry, looked up): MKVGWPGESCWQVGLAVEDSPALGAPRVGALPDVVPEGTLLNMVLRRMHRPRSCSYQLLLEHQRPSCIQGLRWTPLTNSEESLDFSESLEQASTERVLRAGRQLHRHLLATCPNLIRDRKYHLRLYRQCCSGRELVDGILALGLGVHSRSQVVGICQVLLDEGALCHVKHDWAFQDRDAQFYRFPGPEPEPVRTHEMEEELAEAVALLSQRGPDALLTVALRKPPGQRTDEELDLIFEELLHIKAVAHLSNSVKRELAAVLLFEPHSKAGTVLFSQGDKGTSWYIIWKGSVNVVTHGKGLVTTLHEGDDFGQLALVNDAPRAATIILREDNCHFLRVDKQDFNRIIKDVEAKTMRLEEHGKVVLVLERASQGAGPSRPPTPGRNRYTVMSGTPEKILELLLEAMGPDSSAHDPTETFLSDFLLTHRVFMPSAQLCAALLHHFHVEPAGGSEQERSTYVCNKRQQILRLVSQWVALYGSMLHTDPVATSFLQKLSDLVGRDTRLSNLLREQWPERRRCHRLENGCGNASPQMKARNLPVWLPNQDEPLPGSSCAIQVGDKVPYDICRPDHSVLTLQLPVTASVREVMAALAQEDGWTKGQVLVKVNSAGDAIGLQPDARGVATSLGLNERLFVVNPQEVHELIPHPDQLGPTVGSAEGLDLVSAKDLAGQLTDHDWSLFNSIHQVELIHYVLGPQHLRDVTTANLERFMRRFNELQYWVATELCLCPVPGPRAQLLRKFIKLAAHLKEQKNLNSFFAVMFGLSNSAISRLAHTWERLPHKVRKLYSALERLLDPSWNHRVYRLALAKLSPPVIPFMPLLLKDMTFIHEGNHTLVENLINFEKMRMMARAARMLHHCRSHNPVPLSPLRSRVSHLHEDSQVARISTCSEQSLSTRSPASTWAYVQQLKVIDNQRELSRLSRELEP

COC(=O)C1(Cc2ccccc2)NC(c2ccc(F)cc2)C2C(=O)N(C)C(=O)C21 (stereo unspecified)
inactive: Potency [1] | Potency [2] | activation [3] 1.04% [at 17.1 µM, percent relative to cAMP agonist control] | Potency [4] | activity change, negative = inhibition [5] 4.27% [at 30.8 µM] | activation [6] 3.32% [at 30.8 µM]

CCCC[C@@H]1CNC(=O)C(=O)N1CCc1cccc(F)c1
inactive: Potency [1] | Potency [2] | activation [3] 9.22% [at 17.1 µM, percent relative to cAMP agonist control] | Potency [4] | activity change, negative = inhibition [5] -3.55% [at 30.8 µM] | activation [6] -0.443% [at 30.8 µM]

CC(OC(=O)c1nn(C)c(=O)c2ccccc12)C(=O)NC1CCCCC1C (stereo unspecified)
inactive: Potency [1] | Potency [2] | Potency [3] | Potency [4] | Potency [5] | Potency [6]

COC1=CC(=O)c2c(ccc3ncnc(N)c23)C1=O
active: Potency [1] 19 µM | Potency [4] 26.9 µM
inactive: Potency [2] | Potency [3] | Potency [5] | Potency [6]

COc1ccccc1NC(=O)COC(=O)c1ccc([N+](=O)[O-])s1
active: Potency [1] 21.3 µM
inactive: Potency [2] | Potency [3] | Potency [4] | Potency [5] | Potency [6]

O=C(Nc1ccc2nc(-c3ccc4nc[nH]c4c3)[nH]c2c1)c1cccs1
inactive: Potency [1] | Potency [2] | activation [3] 3.61% [at 17.1 µM, percent relative to cAMP agonist control] | Potency [4] | activity change, negative = inhibition [5] 8.72% [at 30.8 µM] | activation [6] 15.6% [at 30.8 µM]

O=C(CCC1CCCC1)Nc1ccc([N+](=O)[O-])cn1
inactive: Potency [1] | Potency [2] | Potency [3] | Potency [4] | Potency [5] | Potency [6]

Cc1ccc2c(c1)c1c(c(=O)n(-c3cccc(Cl)c3)c(=O)n1C)n2C
inactive: Potency [1] | Potency [2] | Potency [3] | Potency [4] | Potency [5] | Potency [6]

O=c1oc(-c2ccccc2)c(-c2ccccc2)c2ccccc12
inactive: Potency [1] | Potency [2] | Potency [3] | Potency [4] | Potency [5] | Potency [6]

COc1cccc(/C=C2\SC(=S)N(C(Cc3ccccc3)C(=O)O)C2=O)c1 (stereo unspecified)
active: Potency [1] 47.8 µM
inactive: Potency [2] | Potency [3] | Potency [4] | Potency [5] | Potency [6]

O=c1ccc(-c2ccccc2)nn1Cc1c(F)cccc1Cl
inactive: Potency [1] | Potency [2] | Potency [3] | Potency [4] | Potency [5] | Potency [6]

CCCCCC1CCC(c2ccc(C(N)=O)cc2)CC1 (stereo unspecified)
inactive: Potency [1] | Potency [2] | Potency [3] | Potency [4] | Potency [5] | Potency [6]

O=c1c2ccccc2[nH]c(=S)n1-c1cccc(S(=O)(=O)N2CCCC2)c1
inactive: Potency [1] | Potency [2] | Potency [3] | Potency [4] | Potency [5] | Potency [6]

CC(=O)NC(C)c1nc2ccccc2n1Cc1ccccc1Cl (stereo unspecified)
inactive: Potency [1] | Potency [2] | Potency [3] | Potency [4] | Potency [5] | Potency [6]

O=S1(=O)CCN2C(Cc3ccc(SC(F)F)cc3)=CSC2=N1
inactive: Potency [1] | Potency [2] | Potency [3] | Potency [4] | Potency [5] | Potency [6]

CCOc1cc(/C=N/Nc2nc(-c3cccs3)c(NC(C)=O)s2)ccc1O
inactive: Potency [1] | Potency [2] | Potency [3] | Potency [4] | Potency [5] | Potency [6]

O=C(COc1ccccc1Br)NCCC1=CCCCC1
inactive: Potency [1] | Potency [2] | activation [3] 11.2% [at 17.1 µM, percent relative to cAMP agonist control] | Potency [4] | activity change, negative = inhibition [5] -17.9% [at 30.8 µM] | activation [6] 20.5% [at 30.8 µM]

Cc1ccc(S(=O)(=O)N2CCN(C(=O)CC(C)n3nc(C)c(Cl)c3C)CC2)cc1 (stereo unspecified)
inactive: Potency [1] | Potency [2] | activation [3] 1.58% [at 17.1 µM, percent relative to cAMP agonist control] | Potency [4] | activity change, negative = inhibition [5] 13.5% [at 30.8 µM] | activation [6] 6.22% [at 30.8 µM]

CC(=O)CCc1oc2ccc(C)cc2c1-c1ccc(C)o1
inactive: Potency [1] | Potency [2] | activation [3] 9.77% [at 17.1 µM, percent relative to cAMP agonist control] | Potency [4] | activity change, negative = inhibition [5] -33.7% [at 30.8 µM] | activation [6] 31.9% [at 30.8 µM]

COc1ccc(C(=O)COC(=O)CCN2C(=O)C3CC=CCC3C2=O)c(OC)c1 (stereo unspecified)
inactive: Potency [1] | Potency [2] | activation [3] 1.05% [at 17.1 µM, percent relative to cAMP agonist control] | Potency [4] | activity change, negative = inhibition [5] -27.6% [at 30.8 µM] | activation [6] -0.565% [at 30.8 µM]

COc1ccc(OCC(=O)Nc2ccccc2N2CCCCC2)cc1
inactive: Potency [1] | Potency [2] | activation [3] -5.15% [at 17.1 µM, percent relative to cAMP agonist control] | Potency [4] | activity change, negative = inhibition [5] -4.31% [at 30.8 µM] | activation [6] 2.16% [at 30.8 µM]

CCOC(=O)c1c(NC(=O)c2ccc(S(=O)(=O)N3CCC(C)CC3)cc2)sc2c1CCN(C(C)C)C2
active: Potency [2] 89.1 µM | Potency [3] 31.6 µM | Potency [6] 44.7 µM
inactive: Potency [1] | outcome [4] inactive [at 12.7 µM] | Potency [5]

CCN(CC)S(=O)(=O)c1cc(NC(=O)Cn2ncc(Cl)c(Cl)c2=O)ccc1C
inactive: Potency [2] | activation [3] -11.9% [at 17.1 µM, percent relative to cAMP agonist control] | Potency [4] | activity change, negative = inhibition [5] -2.1% [at 30.8 µM] | activation [6] 5.37% [at 30.8 µM]
active: Potency [1] 39.8 µM

COc1ccc(C(=O)N2CCc3cc(OC)c(OC)cc3C2c2ccc(OC)c(OC)c2)cc1 (stereo unspecified)
inactive: Potency [1] | Potency [2] | activation [3] 5.17% [at 17.1 µM, percent relative to cAMP agonist control] | Potency [4] | activity change, negative = inhibition [5] -5.18% [at 30.8 µM] | activation [6] 15.1% [at 30.8 µM]

CCOC(=O)c1sc(NC(=O)c2ccncc2)nc1C
inactive: Potency [1] | Potency [2] | Potency [3] | Potency [4] | Potency [5] | Potency [6]

COc1cc2c(cc1OC)C(c1ccccc1Cl)N(C)CC2 (stereo unspecified)
inactive: Potency [1] | Potency [2] | activation [3] 2.32% [at 17.1 µM, percent relative to cAMP agonist control] | Potency [4] | activity change, negative = inhibition [5] 3.04% [at 30.8 µM] | activation [6] 9.1% [at 30.8 µM]

O=C(N/N=C/C=C\c1ccco1)c1ccccn1
inactive: Potency [2] | Potency [3] | Potency [4] | Potency [5] | Potency [6]
active: Potency [1] 6.01 µM

Cc1ccc(CN(C(=O)COc2cccc(Cl)c2)c2ccccn2)o1
inactive: Potency [1] | Potency [2] | Potency [3] | Potency [4] | Potency [5] | Potency [6]

COc1cccc(CN2CC(O)=C(c3nc(-c4ccc(Cl)cc4)cs3)C2=N)c1
inactive: Potency [1] | Potency [2] | activation [3] 0.958% [at 17.1 µM, percent relative to cAMP agonist control] | Potency [4] | activity change, negative = inhibition [5] -19.7% [at 30.8 µM] | activation [6] 0.754% [at 30.8 µM]

COc1cc2ccccc2cc1C(=O)N1CC(C)CC(C)C1 (stereo unspecified)
inactive: Potency [1] | Potency [2] | activation [3] 1.37% [at 17.1 µM, percent relative to cAMP agonist control] | Potency [4] | activity change, negative = inhibition [5] 1.39% [at 30.8 µM] | activation [6] 27.4% [at 30.8 µM]

COc1ccc(/C=C2/SC(=S)N(NS(=O)(=O)c3ccccc3)C2=O)cc1
inactive: Potency [2] | activation [3] -0.663% [at 17.1 µM, percent relative to cAMP agonist control] | Potency [4] | activity change, negative = inhibition [5] -9.92% [at 30.8 µM] | activation [6] -1.02% [at 30.8 µM]
active: Potency [1] 39.8 µM

O=C(COC(=O)c1ccc(O)cc1O)Nc1nnc(-c2ccccc2)o1
active: Potency [4] 84.9 µM
inactive: Potency [1] | Potency [2] | Potency [3] | Potency [5] | Potency [6]

CCOC(=O)c1oc2ccccc2c1CN1CCN(C(=O)c2ccccc2)CC1
inactive: Potency [1] | Potency [2] | Potency [3] | Potency [4] | Potency [5] | Potency [6]

Cc1cccc(C2c3[nH]c4ccccc4c3CCN2Cc2cccn2-c2ncccn2)c1 (stereo unspecified)
inactive: Potency [1] | Potency [2] | activation [3] -1.28% [at 17.1 µM, percent relative to cAMP agonist control] | Potency [4] | activity change, negative = inhibition [5] -4.15% [at 30.8 µM] | activation [6] 17.6% [at 30.8 µM]

COc1ccc(C(=O)c2ccccc2)c2c(O)ccc(C(=O)c3ccccc3)c12
inactive: Potency [1] | Potency [2] | Potency [3] | Potency [4] | Potency [5] | Potency [6]

CCc1nc2c(OCc3ccc(OC(F)F)cc3)cccn2c1N(C)C(=O)c1ccc(OC)cc1
inactive: Potency [1] | Potency [2] | Potency [3] | Potency [4] | Potency [5] | Potency [6]

CCOc1ccc(/C=C/C(=O)c2cc(Br)ccc(=O)c2O)cc1
active: Potency [1] 33.8 µM
inactive: Potency [2] | Potency [3] | Potency [4] | Potency [5] | Potency [6]

CC(=O)c1cccc(OC(=O)C2=CC=CN3CCS(=O)(=O)N=C23)c1
inactive: Potency [1] | Potency [2] | Potency [3] | Potency [4] | Potency [5] | Potency [6]

Cc1ccc(C2=NOC(=O)/C2=C\c2ccc(C)o2)cc1
active: Potency [1] 75.7 µM
inactive: Potency [2] | Potency [3] | Potency [4] | Potency [5] | Potency [6]

CC1(C(=O)NS(=O)(=O)c2cccc(F)c2)CCN1C(=O)C1(c2ccc(Cl)cc2)CCC1 (stereo unspecified)
inactive: Potency [2] | Potency [3] | Potency [4] | Potency [5] | Potency [6]
active: Potency [1] 19 µM

C=CCc1cc(/C=C/c2nc(O)c([N+](=O)[O-])c(=O)[nH]2)cc(OC)c1O
active: Potency [1] 33.8 µM
inactive: Potency [2] | Potency [3] | Potency [4] | Potency [5] | Potency [6]
